# Measurements as given in paper PMC4336329 (PLoS ONE, 2015).
# Out of some 310,000 compounds screened, about 14,000 (4.5%) showed an effect of 50% or more. The effect is printed as a negative number. For the sample, strong results were picked, then their nearest neighbours and some compounds at random.
# Molecular target: human ether-à-go-go-related gene (hERG) potassium channel (human, UniProt Q12809)
# Experiment: primary screen, population patch clamp on CHO cells stably expressing hERG; higher = less effect of the substance
# 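Also: peak tail current of the secondary pulse compared with the same well before compound.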
# Chain of human ether-à-go-go-related gene (hERG) potassium channel (Q12809 whole entry, looked up): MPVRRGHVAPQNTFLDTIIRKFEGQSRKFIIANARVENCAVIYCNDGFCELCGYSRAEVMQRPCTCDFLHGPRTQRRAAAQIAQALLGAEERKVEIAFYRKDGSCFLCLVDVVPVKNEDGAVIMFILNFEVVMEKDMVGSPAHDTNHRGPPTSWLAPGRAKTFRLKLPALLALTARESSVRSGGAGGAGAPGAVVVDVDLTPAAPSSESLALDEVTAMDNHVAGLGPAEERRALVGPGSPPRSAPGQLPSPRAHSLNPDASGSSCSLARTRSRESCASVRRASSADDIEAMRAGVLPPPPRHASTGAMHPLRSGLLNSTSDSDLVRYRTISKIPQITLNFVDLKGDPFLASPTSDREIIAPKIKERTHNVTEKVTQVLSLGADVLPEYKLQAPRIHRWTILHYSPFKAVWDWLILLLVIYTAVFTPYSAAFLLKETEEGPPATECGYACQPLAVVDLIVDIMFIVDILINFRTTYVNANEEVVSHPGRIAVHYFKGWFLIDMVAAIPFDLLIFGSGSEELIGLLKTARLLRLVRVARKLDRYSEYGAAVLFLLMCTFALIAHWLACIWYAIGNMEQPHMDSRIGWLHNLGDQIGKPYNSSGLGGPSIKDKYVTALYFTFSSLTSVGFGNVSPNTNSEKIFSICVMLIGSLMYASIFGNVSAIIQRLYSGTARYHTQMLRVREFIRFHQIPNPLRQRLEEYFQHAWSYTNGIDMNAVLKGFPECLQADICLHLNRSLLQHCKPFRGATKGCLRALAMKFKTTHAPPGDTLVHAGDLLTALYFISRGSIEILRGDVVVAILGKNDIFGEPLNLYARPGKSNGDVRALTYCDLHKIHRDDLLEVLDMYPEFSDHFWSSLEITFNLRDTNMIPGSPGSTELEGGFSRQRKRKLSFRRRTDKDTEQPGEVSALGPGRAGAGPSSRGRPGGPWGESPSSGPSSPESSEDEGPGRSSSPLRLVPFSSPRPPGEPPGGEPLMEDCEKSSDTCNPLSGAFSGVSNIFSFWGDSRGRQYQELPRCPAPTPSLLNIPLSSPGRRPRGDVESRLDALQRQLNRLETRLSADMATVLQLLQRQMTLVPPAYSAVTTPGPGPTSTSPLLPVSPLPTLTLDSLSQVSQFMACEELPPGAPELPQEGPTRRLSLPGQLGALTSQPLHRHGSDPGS
row,Compound,"hERG current change (%, negative = inhibition) at 10uM [%]"
1,CC(C)N1C(=O)C2ON(c3ccccc3)C(c3cccs3)C2C1=O (centres unmarked),-16.6
2,Cc1cc(C(=O)OCC(=O)NC2CCCCC2)c(C)o1,9.12
3,COc1ccc2c(c1OC)C(=O)N(c1ccc(O)cc1)C2=O,13.4
4,COc1cccc2c(=O)cc(C)n(CC(=O)Nc3ccc(Br)cc3)c12,12.8
5,CCOC(=O)N1CCN(C(=O)c2cc(COc3ccc(F)cc3F)on2)CC1,-17.1
6,O=S(=O)(Nc1nc2ccccc2nc1Nc1ccc2c(c1)OCO2)c1ccc(F)cc1,24.5
7,Cc1ccc(S(=O)(=O)N2CCOCC2)cc1C(=O)N1CC(C)OC(C)C1 (centres unmarked),15.1
8,CN(C)CCn1c2c(c(SCC(=O)Nc3ccc4c(c3)OCCO4)nc1=O)CCCC2,-14.8
9,COc1ccc(CNc2ccc3c(c2)ncn3C)cc1OC,15.8
10,CCc1ccc(/C=C2/Sc3ccccc3N(CC(=O)NCCCN3CCOCC3)C2=O)cc1,-41.3
11,Cc1cc(=O)oc2cc(OCC(=O)OCc3nnc(-c4ccccc4)o3)ccc12,14.3
12,Cc1ccc(NC(=O)COC(=O)CCc2c[nH]c3ccccc23)cc1[N+](=O)[O-],10.4
13,CCCn1c(=O)c2c(nc3n2CCCN3Cc2ccccc2)n(C)c1=O,-34.3
14,CCCCCCn1c(CN2CCN(C(=O)c3ccco3)CC2)nc2c1c(=O)n(C)c(=O)n2C,-65.8
15,Clc1ccc(OCCCN2CCCCC2)c(Br)c1.O=C(O)C(=O)O,-70.7
16,O=C(Cc1ccccc1F)NC1CCSc2ccccc21 (centres unmarked),-13
17,N#C/C(=C\c1ccc(-c2ccccc2[N+](=O)[O-])o1)C(N)=O,24.6
18,COc1ccc(C(=O)/C=C/Nc2ccc([N+](=O)[O-])cc2C)c(OC)c1,3.07
19,COc1cc2c(cc1NC(=O)CCC(=O)O)oc1ccccc12,18.5
20,COc1ccc(-c2nc(CN3CCCCC3CCc3ccccn3)c(C)o2)cc1 (centres unmarked),-90.7
21,CCN(CC)C(=S)SCC(=O)Nc1cccc(C(F)(F)F)c1,-10
22,CCc1ccc2[nH]c(=O)c(CN(CCCN3CCOCC3)C(=O)Nc3ccc(Cl)cc3)cc2c1,-65.6

row,Compound,"hERG current change (%, negative = inhibition) at 10uM [%]"
1,COc1ccc(C2C=C(c3ccccc3)Nc3ncnn32)cc1 (centres unmarked),-57.4
2,Oc1c(C=NCc2ccncc2)sc2ccccc12,-38.4
3,Cc1ccc(Nc2nc(=O)[nH]nc2C)cc1,-9.45
4,Cc1ccccc1CC(=O)N1CCCC(CNC(=O)c2ccc(F)cc2)C1 (centres unmarked),-2
5,Cc1ccc(-c2csc(N3CCN(CCCn4c(C(F)(F)F)nc5ccccc54)CC3)n2)cc1,-4.95
6,CC(=O)Nc1ccc(S(=O)(=O)NCc2ccc3[nH]c(C)cc3c2)cc1,21
7,CN(C)CCCN(C(=O)c1ccc(S(=O)(=O)N2CCCCCC2)cc1)c1nc2c(F)cccc2s1.Cl,-66.2
8,CC(=O)c1ccc(NC(=O)CN(C)CC(=O)Nc2cccc(F)c2)cc1,-18.5
9,CCOC(=O)C1(CC2CCCCO2)CCN(Cc2cc3ccccc3[nH]2)CC1 (centres unmarked),-46.1
10,COc1ccc(C(=O)C2CCCN(Cc3cccc4c3OCO4)C2)cc1OC (centres unmarked),-73.8
11,Cc1ccc2nc(SCc3nnc(-c4ccccc4Br)o3)[nH]c2c1,-6.41
12,O=C(CSc1nnc(-c2ccccc2)o1)N1CCOCC1,6.37
13,CC(=O)Nc1cccc(-c2cnc3ccccc3n2)c1,-9.95
14,COc1cccc(CC2(CO)CCCN(S(=O)(=O)N(C)C)C2)c1 (centres unmarked),42.4
15,Cc1ccc2c(CN3CCN(Cc4ccccc4)CC3)cc(=O)oc2c1C,-55.3
16,Cc1cccc(N2CCN(C(=O)Cn3cccc3C(=O)c3ccccc3)CC2)c1C,-17.2
17,COC(=O)c1cc(Nc2cc(C)c3ccc(O)cc3n2)cc(C(=O)OC)c1,6.58
18,c1ccc(CSc2nnc3ccc(-c4cccs4)nn23)nc1,3.64
19,CNC(=O)c1cc2cc(Cc3ccccc3Cl)ccc2oc1=O,1.75
20,O=C(Nc1cc([N+](=O)[O-])ccc1N1CCOCC1)c1ccco1,-25.6
21,COc1ccc(-c2nc(NC(=O)CSCCO)sc2C)cc1,-4.57
22,CCOC(=O)C1=C(C)NC(=O)NC1,-3.56
